Drawing on PubChem BioAssay, this text covers composite z-score and z-score for six molecules.

Active and inactive are the calls of the source.

Assay [1] can be described thus: small molecules captured by biotinylated probe aFSTL3 – biochemical, small-molecule microarray, fluorescence 635/667, stem cell growth factor project, primary screen (AID 1064).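 Note: measures binding of the biotinylated anti-FSTL3 antibody to printed compounds.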 Conditions: higher = more signal.
Assay [2] is described as follows: binders from COS7 lysate, DM2A8 probe, primary screen, torsin A project, cell lysate, small-molecule microarray, fluorescence 635/667 (AID 1065). Conditions: higher = more signal, COS7 lysate expressing mutant human TOR1A.
The nature of assay [3]: small molecules captured by biotinylated probe aFGF2 – biochemical, small-molecule microarray, fluorescence 635/667, stem cell growth factor project, primary screen (AID 1067).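 Note: measures binding of biotinylated aFGF2 protein to printed compounds on slides; z-score merges feature fluorescence and signal-to-noise across triplicate slides.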 Conditions: higher = more signal.
A short description of assay [4]: small molecules captured by biotinylated probe aFGF10 – biochemical, small-molecule microarray, fluorescence 635/667, stem cell growth factor project, primary screen (AID 1071).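 Note: score merges 667 nm spot intensity and signal to noise from triplicate slides.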 Conditions: higher = more signal.
The target in assay [5] is Neurogenic locus notch homolog protein 2 (Homo sapiens) (UniProt Q04721). Briefly: small molecules binding Notch2 protein – biochemical, small-molecule microarray, 635 nm fluorescence, stem cell growth factors, primary screen (AID 1073). Conditions: higher = more signal.
The target of assay [6] is Pro-neuregulin-1, membrane-bound isoform (Homo sapiens) (UniProt Q02297). Briefly: small molecules binding neuregulin-1 protein – biochemical, small-molecule microarray, fluorescence 635/667, psychiatric disease protein project, primary screen (AID 1075).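 Note: score combines 667 nm spot fluorescence with signal to noise.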 Conditions: NRG1 binding, 635 nm fluorescence, higher = more signal.
Chain of Pro-neuregulin-1, membrane-bound isoform (Homo sapiens) (Q02297 whole entry, looked up, the tested form may be a part, canonical isoform): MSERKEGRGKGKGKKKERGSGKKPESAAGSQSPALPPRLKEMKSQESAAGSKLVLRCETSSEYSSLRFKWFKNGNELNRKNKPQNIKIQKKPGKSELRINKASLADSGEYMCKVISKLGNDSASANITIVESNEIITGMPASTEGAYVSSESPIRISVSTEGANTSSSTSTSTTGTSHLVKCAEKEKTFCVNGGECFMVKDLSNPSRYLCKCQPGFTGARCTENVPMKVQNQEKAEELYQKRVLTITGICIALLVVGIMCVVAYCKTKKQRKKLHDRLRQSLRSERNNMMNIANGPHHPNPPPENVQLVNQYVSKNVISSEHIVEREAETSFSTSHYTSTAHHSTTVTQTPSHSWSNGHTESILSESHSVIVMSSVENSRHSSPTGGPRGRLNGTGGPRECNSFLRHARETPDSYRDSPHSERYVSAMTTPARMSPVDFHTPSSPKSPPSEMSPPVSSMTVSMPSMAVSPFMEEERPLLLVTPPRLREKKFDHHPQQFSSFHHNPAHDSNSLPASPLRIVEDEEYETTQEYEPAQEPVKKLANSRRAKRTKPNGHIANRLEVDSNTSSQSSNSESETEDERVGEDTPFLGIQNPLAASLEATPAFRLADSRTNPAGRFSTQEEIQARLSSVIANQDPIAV
The subject of assay [7] is Neuregulin-1 EGF-like domain. The experiment in a line: small molecules binding NRG1 EGF domain – biochemical, small-molecule microarray, 635 nm fluorescence, primary screen (AID 1081).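 Note: binding of the protein to compounds printed on small-molecule microarray slides.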 Conditions: higher = more signal.
A short description of assay [8]: FRG1 expression reporter modulators in myotubes – cell-based, C2C12 myotubes, firefly/Renilla luciferase, luminescence, FRG1 inhibition for FSHD, primary screen (AID 1084). Conditions: FRG1 promoter luciferase, higher = more signal, called active from +8 up or from −8 down.
Assay [9] is described as follows: small molecules captured by biotinylated probe aFST – biochemical, small-molecule microarray, fluorescence 635/667, stem cell growth factor project, primary screen (AID 1086).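 Note: score merges 667 nm fluorescence with signal-to-noise of each printed compound spot.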 Conditions: higher = more signal.
Assay [10] in a line: binders of probe aHhip on microarray, primary screen, stem cell growth factor project, biochemical, small-molecule microarray, fluorescence 635/667 (AID 1087).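 Note: score merges spot fluorescence at 667nm with spot signal to noise ratio.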 Conditions: higher = more signal.
For assay [11], the system named is PRMT1 (protein arginine N-methyltransferase 1). The experiment in a line: small molecules binding arginine methyltransferase PRMT1 – biochemical, small-molecule microarray, 635 nm fluorescence, primary screen (AID 1088).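 Note: binding of Prmt1 protein to compounds spotted on small-molecule microarray slides.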 Conditions: higher = more signal.
Assay [12] in a line: growth effects on S. cerevisiae YJM789 – YJM789 clinical isolate, OD600, 24 h, basal, primary screen (AID 1089).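 Note: growth of clinical yeast isolate S. cerevisiae YJM 789 seeded 1000 cells per well; test concentration not given here.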 Conditions: higher = more signal, called active from +8 up or from −8 down.
Assay [13] is described as follows: S. pombe growth modifiers, basal conditions – strain 972, OD600, 24 h, no modulator, primary screen (AID 1090).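 Note: basal condition with compound alone and no growth modifier present; test concentration not given here.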 Conditions: S. pombe 972 growth, higher = more signal, called active from +8 up or from −8 down.
The nature of assay [14]: budding yeast growth modifiers under rapamycin – strain BY4716, OD600, 96 h, primary screen (AID 1091). Note: test concentration not given here. Conditions: S. cerevisiae BY4716 + rapamycin, higher = more signal, called active from +8 up or from −8 down.
In assay [15] the target is Torsin-1A-interacting protein 2 (Homo sapiens) (UniProt Q8NFQ8). The experiment in a line: small molecules binding lysate-expressed LULL1 – cell lysate, human LULL1 lysate, 635/667 nm fluorescence, primary screen (AID 1092).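 Note: score merges per-feature 667 nm fluorescence with signal-to-noise.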 Conditions: small-molecule microarray, hLULL1 lysate binding, 635 nm fluorescence; higher = more signal.
Chain of Torsin-1A-interacting protein 2 (Homo sapiens) (Q8NFQ8 whole entry, looked up): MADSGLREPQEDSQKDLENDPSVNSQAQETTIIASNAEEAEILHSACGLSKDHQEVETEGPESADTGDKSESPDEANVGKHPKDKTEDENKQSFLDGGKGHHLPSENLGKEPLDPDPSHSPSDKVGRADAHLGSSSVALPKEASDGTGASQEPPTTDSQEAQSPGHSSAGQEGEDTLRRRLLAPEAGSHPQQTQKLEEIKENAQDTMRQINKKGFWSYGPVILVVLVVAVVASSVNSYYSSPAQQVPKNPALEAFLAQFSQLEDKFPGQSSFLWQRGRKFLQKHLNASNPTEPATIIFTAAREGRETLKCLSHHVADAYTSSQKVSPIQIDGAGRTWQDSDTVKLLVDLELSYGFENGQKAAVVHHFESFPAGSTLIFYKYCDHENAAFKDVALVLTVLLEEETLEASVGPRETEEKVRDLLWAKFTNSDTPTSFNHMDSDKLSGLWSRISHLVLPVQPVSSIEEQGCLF
The nature of assay [16]: optical density change of DRC41 E. coli – strain DRC41, OD650, 24 h, E. coli filamentation project, primary screen (AID 1093).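 Note: MC1000 strain lacking acrAB efflux and sulA so SOS filamentation is blocked; test concentration not given here.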 Conditions: E. coli DRC41 growth, higher = more signal, called active from +8 up or from −8 down.
The nature of assay [17]: probe aLefty2 binding to arrayed compounds – biochemical, biotinylated probe, 635/667 nm fluorescence, primary screen (AID 1094).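 Note: score merges spot fluorescence near 667 nm with spot signal-to-noise ratio.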 Conditions: small-molecule microarray, higher = more signal.
The test system of assay [18] is Noggin (protein binding on small-molecule microarray). The experiment in a line: small molecules binding Noggin protein – biochemical, 635/667 nm fluorescence, primary screen (AID 1095).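 Note: score merges 667 nm feature fluorescence with signal to noise over triplicate slides.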 Conditions: 635 nm fluorescence, higher = more signal.
Assay [19] has as its target Neurogenic locus notch homolog protein 3 (Homo sapiens) (UniProt Q9UM47). The experiment in a line: small molecules binding NOTCH3 protein – biochemical, 635/667 nm fluorescence, primary screen (AID 1096). Conditions: small-molecule microarray, 635 nm fluorescence, higher = more signal.
Assay [20] is described as follows: probe aEGFR binding to arrayed compounds – biochemical, biotinylated probe, 635/667 nm fluorescence, primary screen (AID 1097).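 Note: probe is a biotinylated anti-EGFR antibody binding compounds printed on slides; score combines fluorescence near 667 nm and signal to noise of each spot.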 Conditions: small-molecule microarray, higher = more signal.

Chain of Neurogenic locus notch homolog protein 3 (Homo sapiens) (Q9UM47 whole entry, looked up): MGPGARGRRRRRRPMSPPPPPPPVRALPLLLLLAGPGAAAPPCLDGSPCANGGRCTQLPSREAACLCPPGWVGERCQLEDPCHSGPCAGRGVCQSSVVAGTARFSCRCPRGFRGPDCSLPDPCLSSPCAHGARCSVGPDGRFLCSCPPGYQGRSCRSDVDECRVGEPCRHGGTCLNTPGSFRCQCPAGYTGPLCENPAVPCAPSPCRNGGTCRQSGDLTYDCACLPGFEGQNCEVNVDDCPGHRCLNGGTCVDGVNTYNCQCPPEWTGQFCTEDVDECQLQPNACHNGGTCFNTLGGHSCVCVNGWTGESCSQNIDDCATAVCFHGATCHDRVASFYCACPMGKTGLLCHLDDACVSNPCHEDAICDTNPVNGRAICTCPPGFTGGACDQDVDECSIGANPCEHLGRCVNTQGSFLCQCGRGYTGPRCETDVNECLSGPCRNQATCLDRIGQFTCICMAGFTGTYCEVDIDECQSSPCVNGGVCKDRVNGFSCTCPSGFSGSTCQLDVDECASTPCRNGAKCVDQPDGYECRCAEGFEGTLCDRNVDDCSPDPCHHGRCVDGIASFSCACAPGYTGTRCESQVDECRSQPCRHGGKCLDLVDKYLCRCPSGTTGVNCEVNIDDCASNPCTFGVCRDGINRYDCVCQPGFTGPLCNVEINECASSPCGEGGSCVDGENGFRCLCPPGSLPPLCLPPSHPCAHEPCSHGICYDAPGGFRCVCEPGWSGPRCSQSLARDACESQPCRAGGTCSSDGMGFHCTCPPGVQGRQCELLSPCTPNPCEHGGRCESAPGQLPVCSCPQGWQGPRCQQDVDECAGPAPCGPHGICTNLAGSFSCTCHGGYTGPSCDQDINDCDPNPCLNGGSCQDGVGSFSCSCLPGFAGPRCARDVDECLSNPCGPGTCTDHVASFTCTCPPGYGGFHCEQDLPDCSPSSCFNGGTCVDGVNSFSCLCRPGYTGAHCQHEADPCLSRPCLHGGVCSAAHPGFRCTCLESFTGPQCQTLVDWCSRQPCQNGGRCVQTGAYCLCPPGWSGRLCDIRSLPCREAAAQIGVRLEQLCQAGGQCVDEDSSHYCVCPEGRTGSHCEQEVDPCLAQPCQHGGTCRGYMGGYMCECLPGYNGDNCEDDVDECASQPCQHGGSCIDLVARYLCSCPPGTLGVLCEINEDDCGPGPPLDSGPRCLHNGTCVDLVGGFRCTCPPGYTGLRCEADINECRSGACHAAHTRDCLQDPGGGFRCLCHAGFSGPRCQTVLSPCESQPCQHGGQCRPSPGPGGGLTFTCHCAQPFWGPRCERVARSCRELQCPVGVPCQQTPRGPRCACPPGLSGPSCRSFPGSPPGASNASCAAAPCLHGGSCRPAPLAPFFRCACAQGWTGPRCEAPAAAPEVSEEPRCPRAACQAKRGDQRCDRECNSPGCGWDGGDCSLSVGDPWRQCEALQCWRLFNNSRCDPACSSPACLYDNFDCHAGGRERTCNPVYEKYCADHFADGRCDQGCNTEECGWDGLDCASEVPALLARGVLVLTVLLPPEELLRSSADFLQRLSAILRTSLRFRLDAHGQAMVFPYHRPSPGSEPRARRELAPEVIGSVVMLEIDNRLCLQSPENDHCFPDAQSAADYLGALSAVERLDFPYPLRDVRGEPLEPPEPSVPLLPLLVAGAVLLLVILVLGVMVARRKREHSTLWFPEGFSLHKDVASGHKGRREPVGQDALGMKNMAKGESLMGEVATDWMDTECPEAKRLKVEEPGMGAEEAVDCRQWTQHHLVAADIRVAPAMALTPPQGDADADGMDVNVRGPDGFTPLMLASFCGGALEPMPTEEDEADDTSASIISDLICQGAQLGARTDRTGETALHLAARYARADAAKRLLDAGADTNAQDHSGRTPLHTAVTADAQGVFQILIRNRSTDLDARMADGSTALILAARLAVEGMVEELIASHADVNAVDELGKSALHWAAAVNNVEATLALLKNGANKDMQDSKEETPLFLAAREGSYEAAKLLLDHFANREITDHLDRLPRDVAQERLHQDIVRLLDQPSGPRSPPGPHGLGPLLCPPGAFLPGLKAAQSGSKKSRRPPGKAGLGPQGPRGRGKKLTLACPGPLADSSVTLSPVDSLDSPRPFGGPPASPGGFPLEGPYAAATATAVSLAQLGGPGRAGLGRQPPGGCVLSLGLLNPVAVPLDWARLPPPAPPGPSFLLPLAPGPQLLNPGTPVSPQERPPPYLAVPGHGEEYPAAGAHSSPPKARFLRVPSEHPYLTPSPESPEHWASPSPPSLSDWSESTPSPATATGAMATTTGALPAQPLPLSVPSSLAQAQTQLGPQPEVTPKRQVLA

On to `COC(=O)[C@@]1(CCS(=O)(=O)c2ccccc2)N=C(c2ccc(OCCCO)cc2)O[C@H]1c1ccccc1CN=[N+]=[N-]`, for which the composite z-score in assay [1] was 0.959; in [2] it was 0.38; in assay [3], -0.0533; in assay [4] it was -0.303; in [5], 0.914; in assay [6], 0.975. In addition, the composite z-score in assay [7] is 1.23; in [9] it was 0.883; in assay [10], -0.0634; in [11] it was 1.38; in assay [15], 3.01; in [17], 0.0054. Besides, the values for the composite z-score in assay [18], in assay [19] and in assay [20] were 0.338, 1 and 0.127, respectively. Besides, the z-score in [8] is -3.26 (inactive); in assay [12] it was 0.265 (inactive); in [13], 1.18 (inactive); in assay [14], 34.4 (active); in assay [16], 0.706 (inactive).

Consider `CCCCN1CC=CC23O[C@@H]4C=CCCOC(=O)C4[C@H]2C(=O)N(CCCCCCO)[C@@H]3C1=O` (stereo not given in full), for which the composite z-score in assay [1] was -0.206; in assay [2], -0.596; in [3] it was -0.246; in [4], -0.309; in assay [5] it was -1.1; in [6] it was 1.2. For the same molecule, the composite z-score is 1.41 in [7]; -0.422 in assay [9]; -0.7 in assay [10]; 1.31 in assay [11]; 1.74 in assay [15]; -0.462 in assay [17]. The composite z-score was -0.235 in assay [18], 0.294 in assay [19] and -0.227 in assay [20]. For the same molecule, the z-score in assay [8] is 0.357 (inactive); in [12], -0.0739 (inactive); in assay [13], -0.576 (inactive); in assay [14], 0.2 (inactive); in assay [16] it was -0.444 (inactive).

For the molecule `COC(=O)[C@@]1(Cc2ccc(OC)cc2)[C@H]2c3cc(C(=O)N4CCCC4)n(Cc4ccc(C)c(F)c4F)c3C[C@H]2CN1C(=O)c1ccccc1`, the composite z-score in assay [1] was 0.77; in [2], -0.5; in assay [3], 0.176; in assay [4] it was 0.78; in assay [5], 1.77; in assay [6], 1.65. Moreover, the composite z-score was 1.31 in assay [7]; 1.78 in assay [9]; 2.12 in assay [10]; 0.998 in [11]; 3.52 in [15]; 0.505 in assay [17]. In addition, the composite z-score in assay [18] was 0.214; in [19], 1.04; in assay [20] it was 0.178. Further, the z-score in assay [8] was 0.352 (inactive); in assay [12], 0.57 (inactive); in [13], 1.48 (inactive); in assay [14], 1.57 (inactive); in assay [16] it was 0.107 (inactive).

Consider `COC(=O)C(CC#Cc1ccc2c(c1)[C@]1(C(=O)N2)[C@H](C(=O)Nc2nc3ccccc3s2)[C@H]2C(=O)O[C@H](c3ccccc3)[C@H](c3ccccc3)N2[C@@H]1c1ccccc1OCCO)C(=O)OC`, for which the composite z-score in assay [1] turned out to be 0.0102; in assay [2] it was 0.628; in [3], 0.0941; in [4], 1.12; in assay [5], 1.26; in assay [6] it was 1.07. Moreover, the composite z-score in assay [7] was 1.31; in [9], 0.709; in assay [10], -0.0296; in [11] it was 1.55; in assay [15] it was 2.69; in [17], 0.0293. Further, the composite z-score in assay [18] was 0.485; in assay [19] it was 1.08; in [20], -0.0244. In addition, the z-score is 1.43 (inactive) in [8]; 1.35 (inactive) in assay [12]; 1.12 (inactive) in [13]; 1.39 (inactive) in [14]; -0.404 (inactive) in [16].

For `[N-]=[N+]=NCc1ccccc1[C@@H]1OC(c2ccc(OCCCO)cc2)=N[C@]1(Cc1ccccc1)C(=O)NCC(O)CO` (stereo not given in full), the composite z-score in [1] is 0.798; in assay [2] it was 0.42; in [3], 0.126; in assay [4], 0.343; in [5], -0.119; in [6], 1.84. Further, the composite z-score in assay [7] turned out to be 1.2; in [9], 0.421; in assay [10] it was 0.132; in assay [11] it was 1.25; in assay [15], 3.44; in assay [17] it was 0.414. For the same molecule, the composite z-score in assay [18] is 0.238; in assay [19], -0.27; in [20], 0.411. Also, the z-score in assay [8] is -0.339 (inactive); in assay [12], -0.427 (inactive); in assay [13], 0.0493 (inactive); in [14], -0.659 (inactive); in [16], 0.123 (inactive).

Consider `C=CCC(OC(C)=O)[C@@H]1[C@@H](N(Cc2ccc(-c3cccc(C(F)(F)F)c3)o2)C(=O)c2ccc(C)cc2)c2cc(OCCCO)ccc2N1C(=O)Cc1ccc2ccccc2c1` (stereo not given in full), for which the composite z-score in assay [1] is 0.0498; in assay [2] it was -0.752; in [3], -0.102; in [4], 0.205; in assay [5], -0.564; in assay [6], -0.326. For the same molecule, the composite z-score was -0.513 in [7]; 0.0714 in assay [9]; -0.134 in assay [10]; 0.0457 in assay [11]; -0.0958 in [15]; -0.0674 in [17]. Besides, the composite z-score in assay [18] was -0.408; in assay [19] it was -0.624; in assay [20], -0.108. Moreover, the z-score in assay [8] is -0.201 (inactive); in [12] it was 0.677 (inactive); in assay [13], -0.0286 (inactive); in [14] it was 0.303 (inactive); in assay [16] it was 1.6 (inactive).
